# Measurements from PubChem BioAssay AID1044 (The Scripps Research Institute Molecular Screening Center, 2008).
# Hit rate of the full screen: of about 16,000 compounds, about 240 (1.5%) were called active. Rule as the data show it: active = activation above about 80%; inactive = the rest. Shown is part of a subset that was picked to be rich in actives.
# Target: Sphingosine 1-phosphate receptor 1 (Homo sapiens) (UniProt P21453)
# Assay: S1P1 (human) receptor agonism (AID 1044)
# Conditions: S1P1 agonist cell-based reporter assay; at 4.5 µM; active compounds read high
# Sequence of Sphingosine 1-phosphate receptor 1 (Homo sapiens) (P21453 whole entry, looked up): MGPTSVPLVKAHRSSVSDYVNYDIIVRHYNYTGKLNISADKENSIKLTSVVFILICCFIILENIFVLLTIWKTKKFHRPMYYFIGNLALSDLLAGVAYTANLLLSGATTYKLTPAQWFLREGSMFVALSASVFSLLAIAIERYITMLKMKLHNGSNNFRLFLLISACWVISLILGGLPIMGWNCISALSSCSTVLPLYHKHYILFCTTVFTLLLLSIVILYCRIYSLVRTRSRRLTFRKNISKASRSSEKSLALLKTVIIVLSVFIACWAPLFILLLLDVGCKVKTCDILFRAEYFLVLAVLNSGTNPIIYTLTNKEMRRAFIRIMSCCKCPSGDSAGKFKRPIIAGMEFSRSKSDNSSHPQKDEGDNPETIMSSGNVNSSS
row,SMILES,activation
1,Cc1[nH]ncc1S(=O)(=O)c1ccc(Cl)cc1,2.45% (inactive)
2,O=S(=O)(Oc1cccc(C(F)(F)F)c1)c1cc(S(=O)(=O)c2ccccc2)cs1,4.61% (inactive)
3,CC(C)(C)C(=O)Nc1c(Br)c(C2CC2)nn1-c1ccccc1,4.11% (inactive)
4,CSC(=Nc1ccccc1C(F)(F)F)N1CCCC1,62.5% (inactive)
5,NS(=O)(=O)c1ccc(Oc2c(Cl)cccc2[N+](=O)[O-])cc1,-8.03% (inactive)
6,O=C(c1cnn(-c2ccc(Cl)cc2)n1)c1cccs1,3.48% (inactive)
7,COC(=O)c1sccc1Oc1ccc(Cl)cc1[N+](=O)[O-],13.2% (inactive)
8,CCOC(=O)c1c(C)csc1NC(=O)CC(=O)C(F)(F)F,12.6% (inactive)
9,Cc1nc(-c2cccnc2)nc(N2CCCN(Cc3ccc(F)cc3)CC2)c1Cl,-19.4% (inactive)
10,CSC(C)C(=O)/C=C/N(C)C (centres undefined),-15.9% (inactive)
11,O=c1oc2c3ccccc3c3oc(=O)sc3c2s1,11% (inactive)
12,CC(C)(C)OC(=O)n1ccc2cc(Br)ccc21,111% (active)
13,Nc1[nH]c(=O)nc2nc[nH]c12,-5.12% (inactive)
14,O=C(NNc1ccc(C(F)(F)F)cn1)c1ccccc1Cl,-0.55% (inactive)
15,CN(C)/C=N/NC(=O)c1nc(-c2cccc(-n3cccc3)c2)no1,-6.62% (inactive)
16,O=C1c2ccc3c4c(ccc(c24)C(=O)N1c1ccccc1)C(=O)N(c1ccccc1)C3=O,-6.17% (inactive)
17,O=C(Nc1cc2ccccc2s1)N1CCN(Cc2c(F)cccc2Cl)CC1,8.18% (inactive)
18,O=C(O)CC(CC(=O)O)c1ccc(C(F)(F)F)cc1,0.91% (inactive)
19,Cc1c(-c2cnc(NC(=O)c3ccccc3)s2)sc2ccc(Cl)cc12,7.33% (inactive)
20,CCOC(=O)Cc1csc(NC(NC(=O)OCC)(C(F)(F)F)C(F)(F)F)n1,-11.5% (inactive)
21,CN(C)c1ccc(C=Nc2ccc(S(N)(=O)=O)cc2)cc1,-3.85% (inactive)
22,COc1cc(NC(=O)COc2cc(Cl)c(Cl)cc2Cl)cc(OC)c1OC,22.5% (inactive)
23,O=S(=O)(c1ccccc1)c1cc(C(F)(F)F)cc(C(F)(F)F)c1,1.62% (inactive)

row,SMILES,activation
1,COc1cc(-c2n[nH]c(=S)n2Cc2ccccc2)cc(OC)c1OC,-18.1% (inactive)
2,CCCS(=O)(=O)c1csc(C(=O)OC)c1N/N=C/c1cccs1,-27.2% (inactive)
3,OC(CN1CCN(c2ccc(C(F)(F)F)cn2)CC1)c1ccc2c(c1)OCCO2 (centres undefined),4.19% (inactive)
4,CN(NC(=O)c1ccc(Cl)s1)c1cnn(-c2cc(Cl)cc(Cl)c2)c(=O)c1Cl,7.36% (inactive)
5,Cn1nc(C(C)(C)C)c(NC(=O)c2sccc2Cl)c1C(C)(C)C,-7.37% (inactive)
6,CCOC(=O)c1cc(C)nc(Sc2ccccc2NC(=O)Nc2ccc(Cl)cc2)c1C#N,-5.59% (inactive)
7,N#Cc1ccc(N2CCSCC2)cc1[N+](=O)[O-],-27.1% (inactive)
8,CNC(=O)NNC(=O)Cn1nnc(N2CCCCC2)n1,-5.59% (inactive)
9,FC(F)(F)C1=CC=NCCN1,1.36% (inactive)
10,COc1c(Br)cc(C#N)cc1Br,-9.06% (inactive)
11,O=C(NNC(=S)Nc1ccccc1Cl)c1ccc(OC(F)(F)F)cc1,91.2% (active)
12,CC(C)NC(=O)NNc1c(Cl)cncc1Cl,8.17% (inactive)
13,N/C(=N\OC(=O)Nc1ccccc1)c1ccc(Oc2c(Cl)cncc2Cl)cc1,13.7% (inactive)
14,Cc1cc(C(F)(F)F)nc2c(-c3noc(-c4ccccc4)n3)cnn12,23.9% (inactive)
15,CNC(=O)c1ccccc1Sc1ccccc1C(=O)NC,-10.2% (inactive)
16,COC(=O)c1cc(S(=O)(=O)NCc2csc(-c3cccs3)n2)oc1C,4.78% (inactive)
17,CC(=O)Nc1ccc(S(=O)(=O)NNc2c(Cl)cncc2Cl)cc1Cl,80.4% (active)
18,O=C(CCN1CCN(C(c2ccccc2)c2ccccc2)CC1)c1ccccc1,1.07% (inactive)
19,O=C(CSc1ccc(Cl)cc1)NCCSCc1ccco1,3.06% (inactive)
20,S=C(SCc1ncon1)N1CCSCC1,-1.22% (inactive)
21,Cc1cc(Cl)ccc1NC(=S)NNC(=S)Nc1ccc(F)cc1,25.2% (inactive)
22,NC(=O)c1sccc1Br,-10.4% (inactive)
23,CO/N=C1\C(=O)N(C)c2ccccc21,-2.23% (inactive)

row,SMILES,activation
1,N/C(=N\OS(=O)(=O)c1ccc(C(F)(F)F)cc1)C1CSCCS1 (centres undefined),6.24% (inactive)
2,COc1ccc(OC)c(CNC(=O)Cc2cccs2)c1,2.66% (inactive)
3,Cc1cc(CNC(=O)c2cc(C)n(C)n2)no1,0.51% (inactive)
4,CCCCNC(=O)OCCSCCS(=O)(=O)c1ccc(Cl)cc1,-12.4% (inactive)
5,CCOC(=O)NN(C(=O)OCC)c1c(C)c(C)c(C)c(C)c1C,6.8% (inactive)
6,N/C(=N\O)c1ccc2nonc2c1,23.9% (inactive)
7,COc1ccc(-c2ccc(/C=N/NC(=O)CCc3ccc(O)cc3)s2)cc1,76.7% (inactive)
8,Cc1ccc(NC(C(=O)O)c2ccccc2)cc1 (centres undefined),81.5% (active)
9,CCc1cccc(C)c1N(C(C)=O)C1=NCCC(=O)S1,-5.03% (inactive)
10,COc1ccc2c(c1)CCCC2=Nc1ccccc1C(F)(F)F,76.9% (inactive)
11,NNC(=O)COc1ccc(C2SCCS2)cc1,-2.77% (inactive)
12,OC(COc1ccc(F)cc1)(c1ccccc1)c1ccccc1,-25.6% (inactive)
13,COC(=O)C(C#N)c1ccc(C(F)(F)F)cc1[N+](=O)[O-] (centres undefined),14.5% (inactive)
14,COC(=O)c1cc(C(N)=O)c(SC)s1,-10.8% (inactive)
15,COc1ccc(NC(=S)Nc2ccc(OC)cc2)cc1,2.11% (inactive)
16,CN1CCN(c2ccc(NC(=O)c3ccccc3)cc2)CC1,15.7% (inactive)
17,COC(=O)c1cc(OC)c(OC)cc1NC(=O)c1ccccc1C(=O)O,14.4% (inactive)
18,COCn1nnc2ccccc21,1.03% (inactive)
19,COc1ccc(C2CC(c3cccs3)=Nc3ccccc3S2)c(Cl)c1OC (centres undefined),1.73% (inactive)
20,O=C(Nc1ccc(OCc2ccccc2)cc1)OCC1CN(Cc2ccccc2)CCO1 (centres undefined),43.9% (inactive)
21,Cn1cccc1CNC(=O)c1cc(F)cc2c1OCOC2,21.1% (inactive)
22,C/C(=N\NC(=S)Nc1cccc(F)c1)c1ccco1,-19.7% (inactive)
23,Cc1nc2cc3c(cc2s1)OCO3,2.86% (inactive)
